Assay results as given in PubChem BioAssay (NCI).
The panel holds about 83,000 compounds, 20% with a hit somewhere; the sample as a whole holds those more often.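 Negative percent growth values reflect cell death: -40 means 40% of the cells present at the start died, and -100 means all died.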 Values without a mark were called inactive. The source made the active and inactive calls. Rule for the calls: active = growth percent below 10; inactive = the rest.

Each compound was assayed on HL-60(TB) leukemia (assay: NCI-60 one-dose screen, 48 h (100 = growth as untreated, 0 = no growth, -100 = all killed)). Settings: 10 µM unless noted.

SMILES | growth
CN1CCN(CC#CCn2c3c(c4ccccc42)C[C@]2(C)[C@H]4CC=C5[C@@H]6CC(C)(C)CC[C@]6(C(=O)N6CCOCC6)CC[C@@]5(C)[C@]4(C)CC[C@H]2C3(C)C)CC1 | 16.2%
COc1ccc(-c2nc(SCCC(C)C)nc(N/N=C\c3ccc(O)cc3)c2C#N)cc1 | 73.3%
CN1C(=O)N(c2ccccc2)C2N=C(N/N=C/c3ccccc3)SC21 (stereo not given) | -6.56% (active)
CNC(=O)c1cc(Oc2ccc3c(c2)sc2nc(-c4ccc(N(C)C)cc4)cn23)ccn1 | 5.28% (active)
CSCCC(C(=O)O)N1C(=O)/C(=C/c2ccc(O)c(O)c2)SC1=S (stereo not given) | 103%
C=CCOc1cccc(/C=C2\SC(=S)N(C3CC(=O)N(c4ccc(Br)cc4)C3=O)C2=O)c1 (stereo not given) | 108%
Cc1ccc2c(n1)C(=O)C(Cl)=C(Nc1cc(C(F)(F)F)cc(C(F)(F)F)c1)C2=O | 40.7%
O=C(Nc1ccc(N=Cc2c(O)[nH]c3ccccc23)cc1)Nc1nccs1 | 42%
Oc1cccc2ccc(-c3nnc(SCc4ccc(O)c5ncccc45)n3-c3ccccc3)nc12 | 3.4% (active)
Cc1ccc2c(n1)C(=O)C(Cl)=C(Nc1ccc(C)c(C)c1)C2=O | 58.4%
O=C(COc1ccc(C2SCC(=O)N2c2ccccc2)cc1)c1ccccc1 (stereo not given) | 96.2%
C#CCOc1ccc(/C=N/Nc2nc(-c3ccc(OC)cc3)cs2)cc1 | 60%
C#Cc1nc(C2=C(C)C(OC(=O)CCC(=O)O)CC2)cs1 (stereo not given) | 101%
COc1ccc(C2CC(c3ccc(Nc4nc(NCCO)nc(N5CCOCC5)n4)cc3)=Nc3c(N)nc(N)nc3N2)cc1 (stereo not given) | 90.9%
C=C(C)[C@@H]1CC[C@]2(COS(C)(=O)=O)CC[C@]3(C)[C@H](CC[C@@H]4[C@@]5(C)CCCNC(C)(C)[C@@H]5CC[C@]43C)[C@@H]12 | 34.1%
Cc1cc(C)c(N2C(=O)CC(Nc3ccc(Cl)cc3Cl)C2=O)c(C)c1 (stereo not given) | 100%
COC(=O)N1CCN(CCNCc2ccc(NC(=O)c3ccc(C)c(C#Cc4cnc5cccnn45)c3)cc2C(F)(F)F)CC1 | -12.3% (active)
O=C1[C@@H]2Cc3c([nH]c4ccccc34)[C@H](c3c(Cl)cccc3Cl)N2C(=O)CN1C1CCN(Cc2ccccc2)CC1 | 29.3%
CN1CCN(c2nc(-c3csc(-c4ccncc4)n3)cc3ccccc23)CC1 | 32.2%
CCC1=Cc2cc(OC)ccc2OC12C=Cc1cc(OC)ccc1O2 (stereo not given) | -1.93% (active)

SMILES | growth
COc1ccc(-c2cc(-c3ccc(N(C)C)cc3)n3c(n2)nc2ccccc23)cc1 | 18.4%
COc1ccccc1N1CCN(C2=NN=C(c3cccc(Cl)c3)c3ccccc3C2)CC1 | -55.5% (active)
NS(=O)(=O)c1ccc(-n2cc(CN3CCCCC3)nn2)cc1 | 101%
C=CCN(C)S(=O)(=O)/N=C1\NC(=O)NC1=C(Cl)Cl | -51.7% (active)
CN(c1ccc(Br)cc1)S(=O)(=O)c1ccc(-c2cnc(C3CC3)o2)cc1 | -25.1% (active)
O=C(O)CC1CCN(c2ccc3nnc(Cl)n3n2)CC1 | 104%
Oc1ccc(CSc2nnc(-c3ccc(Br)cc3)n2-c2ccccc2)c2cccnc12 | 27.5%
CCOC(=O)c1c(Nc2ccccc2)nn2c(-c3ccc(Br)cc3)ccnc12 | 90.6%
COc1ccc(/C=N/NC(=O)c2c(N)nn(C)c2Nc2ccccc2)cc1 | 15.5%
CC(C)C[C@H]1C(=O)O[C@H](C(C)C)C(=O)N(C)[C@@H](C(C)C)C(=O)O[C@H](C(C)C)C(=O)N(C)[C@@H](C(C)C)C(=O)O[C@H](C(C)C)C(=O)N1C | -51.3% (active)
COc1ccccc1C(=O)Nc1cccc2c1C(=O)C(=O)C=C2 | 9.19% (active)
O=C(CSc1nccc(=O)[nH]1)Nc1ccc(-c2nc3ccccc3[nH]2)cc1 | 115%
COc1ccc(NC2=C(Cl)C(=O)C(C)=C(C)C2=O)cc1 | 37.4%
NS(=O)(=O)c1ccc(Nc2nc(SCC(=O)c3ccc(Cl)cc3)nc3ccccc23)cc1 | 103%
NS(=O)(=O)c1ccc(Nc2nc(Nc3ccccc3)nc(-n3nc(-c4ccccc4)cc3-c3ccccc3)n2)cc1 | 4.82% (active)
O=C(N/N=C\c1ccc([N+](=O)[O-])cc1)c1ccc2nc(-c3ccc(Br)cc3)[nH]c2c1 | 1.86% (active)
O=C(CSc1nc2ccccc2c(=O)n1-c1ccccc1)N/N=C/c1ccc(Oc2ccc(Br)cc2)cc1 | 105%
CCCn1cnc2c(c1=N)C(c1ccc(Cl)cc1)c1sc3c(CC)cccc3c1O2 (stereo not given) | 0.217% (active)
Oc1ccc(CSc2nnc(-c3ccc(Oc4ccccc4)cc3)n2-c2ccccc2)c2cccnc12 | 10.1%
COc1cccc(N2CCN(c3ncnc4c3[nH]c3ccc(F)cc34)C[C@H]2C)c1 | 33%
